Source: the supplement of paper PMC10849652
About 7,900 targets were measured; listed, in parts, are those with a hit and a random draw of the rest. About 0.6% of all pairs of compound and target were hits.

Columns and labels:
Assay in all cases: log2 fold change, soluble protein after heating vs DMSO (PISA); higher = thermal stabilisation; K562 cells, 10 uM, 30 min; active = over 0.2 and 3.5 SD of the protein, either way, in both replicates (recomputed)
saracatinib = compound: CN1CCN(CCOc2cc(OC3CCOCC3)c3c(Nc4c(Cl)ccc5c4OCO5)ncnc3c2)CC1 [saracatinib]
Procedure, shortened: (§1)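 K562 cells at 2×10^6 cells/mL were exposed to 10 μM compound for 30 min, then aliquots were heated for 3 min across 48°C-58°C, pooled, and extracted in PBS containing 0.5% NP-40 at 4°C. The supernatant after 21,000xg for 90 min was taken as soluble protein and measured by TMTpro 16plex LC-MS/MS with channel sums equalised. Thermal stability is reported relative to control samples, with values from duplicates. Fold changes are given on a log2 scale.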

sotrastaurin = compound: CN1CCN(c2nc(C3=C(c4c[nH]c5ccccc45)C(=O)NC3=O)c3ccccc3n2)CC1 [sotrastaurin]
Procedure, shortened: as §1

alvocidib = compound: CN1CC[C@H](c2c(O)cc(O)c3c(=O)cc(-c4ccccc4Cl)oc23)[C@H](O)C1 [alvocidib]
Procedure, shortened: as §1

Tubastatin A = compound: CN1CCc2c(c3ccccc3n2Cc2ccc(C(=O)NO)cc2)C1 [Tubastatin A]
Procedure, shortened: as §1

[1] = compound: CNC(=O)C1=CC=CC=C1NC2=NC(=NC=C2Cl)NC3=C(C=C(C=C3)N4CCOCC4)OC
Procedure, shortened: as §1

defactinib = compound: CNC(=O)c1ccc(Nc2ncc(C(F)(F)F)c(NCc3nccnc3N(C)S(C)(=O)=O)n2)cc1 [defactinib]
Procedure, shortened: as §1

rucaparib = compound: CNCc1ccc(-c2[nH]c3cc(F)cc4c3c2CCNC4=O)cc1 [rucaparib]
Procedure, shortened: as §1

[2] = compound: CNc1nc(-c2ccc3c(N)n[nH]c3c2)cc(N2C[C@@H](C(=O)NC3CCCCC3)CC[C@H]2C)n1
Procedure, shortened: as §1

encorafenib = compound: COC(=O)N[C@@H](C)CNc1nccc(-c2cn(C(C)C)nc2-c2cc(Cl)cc(NS(C)(=O)=O)c2F)n1 [encorafenib]
Procedure, shortened: as §1

[3] = compound: COC(=O)[C@H](CCSC)NC(=O)C1=C(C=C(C=C1)NC[C@H](CS)N)C2=CC=CC=C2
Procedure, shortened: as §1

[4] = compound: COC1=CC=C(C=C1)CN2C=CC3=C2C=C(C=C3)C(=O)NO
Procedure, shortened: as §1

filanesib = compound: CON(C)C(=O)N1N=C(c2cc(F)ccc2F)S[C@@]1(CCCN)c1ccccc1 [filanesib]
Procedure, shortened: as §1

zotarolimus = compound: CO[C@H]1C[C@@H]2CC[C@@H](C)[C@@](O)(O2)C(=O)C(=O)N2CCCC[C@H]2C(=O)O[C@H]([C@H](C)C[C@@H]2CC[C@H](n3cnnn3)[C@H](OC)C2)CC(=O)[C@H](C)/C=C(\C)[C@@H](O)[C@@H](OC)C(=O)[C@H](C)C[C@H](C)/C=C/C=C/C=C/1C [zotarolimus]
Procedure, shortened: as §1

idasanutlin = compound: COc1cc(C(=O)O)ccc1NC(=O)[C@@H]1N[C@@H](CC(C)(C)C)[C@](C#N)(c2ccc(Cl)cc2F)[C@H]1c1cccc(Cl)c1F [idasanutlin]
Procedure, shortened: as §1

alisertib = compound: COc1cc(Nc2ncc3c(n2)-c2ccc(Cl)cc2C(c2c(F)cccc2OC)=NC3)ccc1C(=O)O [alisertib]
Procedure, shortened: as §1

[5] = compound: COc1cc2nc(-c3cc(F)ccc3O)nc(N[C@@H]3CNC[C@H]3C(C)(C)O)c2cc1OC
Procedure, shortened: as §1

gefitinib = compound: COc1cc2ncnc(Nc3ccc(F)c(Cl)c3)c2cc1OCCCN1CCOCC1 [gefitinib]
Procedure, shortened: as §1

[6] = compound: COc1cccc2cc(-c3nc([C@H]4CC[C@H](C(=O)O)CC4)n4ncnc(N)c34)[nH]c12
Procedure, shortened: as §1

lapatinib = compound: CS(=O)(=O)CCNCc1ccc(-c2ccc3ncnc(Nc4ccc(OCc5cccc(F)c5)c(Cl)c4)c3c2)o1 [lapatinib]
Procedure, shortened: as §1

pictilisib = compound: CS(=O)(=O)N1CCN(Cc2cc3nc(-c4cccc5[nH]ncc45)nc(N4CCOCC4)c3s2)CC1 [pictilisib]
Procedure, shortened: as §1

Measured: log2 fold change

PSPC1 (UniProt Q8WXF1)
UniProt Q8WXF1, sequence (Q8WXF1 whole entry, looked up): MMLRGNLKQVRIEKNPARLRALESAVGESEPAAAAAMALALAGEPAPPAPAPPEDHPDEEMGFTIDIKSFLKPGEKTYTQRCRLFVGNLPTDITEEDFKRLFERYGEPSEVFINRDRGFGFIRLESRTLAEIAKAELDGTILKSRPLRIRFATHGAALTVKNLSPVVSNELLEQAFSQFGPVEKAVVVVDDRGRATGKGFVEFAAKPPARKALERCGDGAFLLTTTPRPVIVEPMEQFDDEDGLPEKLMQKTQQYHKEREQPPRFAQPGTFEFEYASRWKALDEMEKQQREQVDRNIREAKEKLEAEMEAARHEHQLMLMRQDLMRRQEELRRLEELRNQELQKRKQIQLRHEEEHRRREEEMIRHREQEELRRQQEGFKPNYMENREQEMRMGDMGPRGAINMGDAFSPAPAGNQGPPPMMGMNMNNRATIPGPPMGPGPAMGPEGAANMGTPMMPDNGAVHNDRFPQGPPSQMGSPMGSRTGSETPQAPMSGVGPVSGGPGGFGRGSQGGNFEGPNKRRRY
active: defactinib -0.342
inactive: saracatinib 0.007 | sotrastaurin -0.062 | alvocidib -0.068 | Tubastatin A 0.041 | [1] -0.036 | rucaparib 0.002 | [2] -0.011 | encorafenib 0.03 | [3] -0.028 | [4] 0.008 | filanesib 0.048 | zotarolimus 0.026 | idasanutlin 0.03 | alisertib -0.084 | [5] -0.146 | gefitinib 0.061 | [6] -0.042 | lapatinib 0.152 | pictilisib -0.081

PDE4A (UniProt P27815)
UniProt P27815, sequence (P27815 whole entry, looked up): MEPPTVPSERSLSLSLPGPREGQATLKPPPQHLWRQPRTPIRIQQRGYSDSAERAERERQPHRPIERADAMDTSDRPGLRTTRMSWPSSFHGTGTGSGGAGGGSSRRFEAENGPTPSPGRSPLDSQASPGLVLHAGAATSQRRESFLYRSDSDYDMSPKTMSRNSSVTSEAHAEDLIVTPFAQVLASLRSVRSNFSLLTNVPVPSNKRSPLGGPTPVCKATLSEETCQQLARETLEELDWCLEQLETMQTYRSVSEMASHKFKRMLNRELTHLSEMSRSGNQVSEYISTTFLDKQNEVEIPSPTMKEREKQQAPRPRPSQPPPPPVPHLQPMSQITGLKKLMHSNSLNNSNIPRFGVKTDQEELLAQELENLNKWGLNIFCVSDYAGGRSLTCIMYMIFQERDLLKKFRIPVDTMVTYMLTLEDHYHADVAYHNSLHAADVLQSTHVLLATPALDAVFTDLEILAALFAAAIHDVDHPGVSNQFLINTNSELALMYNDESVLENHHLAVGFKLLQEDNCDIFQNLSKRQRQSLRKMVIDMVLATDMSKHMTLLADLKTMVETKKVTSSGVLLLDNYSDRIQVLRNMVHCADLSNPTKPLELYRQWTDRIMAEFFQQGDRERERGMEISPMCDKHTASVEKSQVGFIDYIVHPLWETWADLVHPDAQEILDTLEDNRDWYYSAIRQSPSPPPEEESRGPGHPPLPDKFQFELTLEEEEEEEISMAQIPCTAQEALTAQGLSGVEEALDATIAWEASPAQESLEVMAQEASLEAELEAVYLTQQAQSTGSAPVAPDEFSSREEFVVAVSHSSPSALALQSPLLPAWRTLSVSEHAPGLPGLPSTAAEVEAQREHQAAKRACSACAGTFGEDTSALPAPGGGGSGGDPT
inactive: alvocidib -0.263 | Tubastatin A 0.054 | [1] 0.017 | defactinib -0.145 | [3] -0.018 | [4] -0.442 | zotarolimus 0.07 | idasanutlin 0.098 | [5] 0.112 | lapatinib -0.016

PCBP2 (UniProt F8VZX2)
inactive: saracatinib 0.009 | alvocidib -0.3 | [1] 0.06 | [2] 0.084 | [4] 0.03 | zotarolimus 0.158 | alisertib -0.04 | gefitinib -0.111 | [6] -0.018

PSMD8 (UniProt K7ERW6)
inactive: Tubastatin A 0.235 | defactinib 0.011 | [3] 0.066 | [4] -0.188

PUF60 isoform 2 (UniProt Q9UHX1)
UniProt Q9UHX1, sequence (Q9UHX1 whole entry, looked up): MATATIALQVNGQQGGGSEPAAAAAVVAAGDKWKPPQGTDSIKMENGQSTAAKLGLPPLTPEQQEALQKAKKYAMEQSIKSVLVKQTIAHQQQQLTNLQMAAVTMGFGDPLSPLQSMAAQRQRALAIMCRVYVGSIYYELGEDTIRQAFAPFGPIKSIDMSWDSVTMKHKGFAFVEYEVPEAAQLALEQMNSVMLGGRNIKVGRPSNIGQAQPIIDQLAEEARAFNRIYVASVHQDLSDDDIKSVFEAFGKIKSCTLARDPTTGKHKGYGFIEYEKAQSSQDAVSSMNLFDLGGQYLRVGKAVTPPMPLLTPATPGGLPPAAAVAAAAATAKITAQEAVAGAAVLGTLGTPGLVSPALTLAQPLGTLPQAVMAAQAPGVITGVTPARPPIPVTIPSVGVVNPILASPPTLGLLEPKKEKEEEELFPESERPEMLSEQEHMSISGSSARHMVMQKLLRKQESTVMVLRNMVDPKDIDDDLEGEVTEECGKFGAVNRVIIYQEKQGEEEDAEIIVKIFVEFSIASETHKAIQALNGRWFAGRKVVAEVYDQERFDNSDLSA
inactive: saracatinib 0.107 | alvocidib -0.306 | Tubastatin A 0.202 | defactinib -0.165 | [2] -0.403 | [3] -0.089 | zotarolimus 0.18 | idasanutlin -0.042 | alisertib -0.203 | [5] -0.071 | [6] 0.027 | lapatinib 0.407

PKN2 (UniProt Q16513)
UniProt Q16513, sequence (Q16513 whole entry, looked up): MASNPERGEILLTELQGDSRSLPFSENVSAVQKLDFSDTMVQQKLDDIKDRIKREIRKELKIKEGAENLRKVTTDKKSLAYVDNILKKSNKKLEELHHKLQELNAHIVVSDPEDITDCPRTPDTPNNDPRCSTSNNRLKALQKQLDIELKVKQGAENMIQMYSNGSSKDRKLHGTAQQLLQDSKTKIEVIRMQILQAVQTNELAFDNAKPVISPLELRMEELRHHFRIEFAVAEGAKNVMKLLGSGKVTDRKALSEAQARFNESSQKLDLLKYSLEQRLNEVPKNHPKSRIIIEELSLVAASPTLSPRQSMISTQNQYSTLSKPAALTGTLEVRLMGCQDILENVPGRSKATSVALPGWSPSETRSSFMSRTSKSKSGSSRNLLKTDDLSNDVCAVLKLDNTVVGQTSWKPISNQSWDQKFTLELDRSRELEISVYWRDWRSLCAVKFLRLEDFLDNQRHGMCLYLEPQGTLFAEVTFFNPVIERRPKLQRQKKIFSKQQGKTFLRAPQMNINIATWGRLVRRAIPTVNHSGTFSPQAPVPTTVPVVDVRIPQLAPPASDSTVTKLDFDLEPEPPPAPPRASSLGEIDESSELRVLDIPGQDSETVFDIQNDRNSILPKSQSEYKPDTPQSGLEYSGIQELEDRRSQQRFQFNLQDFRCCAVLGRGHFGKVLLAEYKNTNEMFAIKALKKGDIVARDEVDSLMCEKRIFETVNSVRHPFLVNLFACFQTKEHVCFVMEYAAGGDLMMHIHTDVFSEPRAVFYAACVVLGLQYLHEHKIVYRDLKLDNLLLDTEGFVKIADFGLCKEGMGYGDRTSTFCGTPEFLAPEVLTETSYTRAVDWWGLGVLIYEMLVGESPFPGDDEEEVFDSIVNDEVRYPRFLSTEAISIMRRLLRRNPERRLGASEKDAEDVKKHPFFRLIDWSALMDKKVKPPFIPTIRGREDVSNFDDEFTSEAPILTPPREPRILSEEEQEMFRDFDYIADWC
inactive: saracatinib -0.059 | alvocidib -0.159 | Tubastatin A 0.025 | [1] 0.037 | defactinib -0.099 | rucaparib -0.039 | [2] -0.037 | encorafenib 0.024 | [3] -0.05 | [4] 0.001 | filanesib -0.085 | zotarolimus 0.01 | idasanutlin -0.016 | [5] -0.069 | gefitinib 0.004 | [6] 0.034 | lapatinib -0.013 | pictilisib 0

PHLDB1 isoform 2 (UniProt Q86UU1)
UniProt Q86UU1, sequence (Q86UU1 whole entry, looked up): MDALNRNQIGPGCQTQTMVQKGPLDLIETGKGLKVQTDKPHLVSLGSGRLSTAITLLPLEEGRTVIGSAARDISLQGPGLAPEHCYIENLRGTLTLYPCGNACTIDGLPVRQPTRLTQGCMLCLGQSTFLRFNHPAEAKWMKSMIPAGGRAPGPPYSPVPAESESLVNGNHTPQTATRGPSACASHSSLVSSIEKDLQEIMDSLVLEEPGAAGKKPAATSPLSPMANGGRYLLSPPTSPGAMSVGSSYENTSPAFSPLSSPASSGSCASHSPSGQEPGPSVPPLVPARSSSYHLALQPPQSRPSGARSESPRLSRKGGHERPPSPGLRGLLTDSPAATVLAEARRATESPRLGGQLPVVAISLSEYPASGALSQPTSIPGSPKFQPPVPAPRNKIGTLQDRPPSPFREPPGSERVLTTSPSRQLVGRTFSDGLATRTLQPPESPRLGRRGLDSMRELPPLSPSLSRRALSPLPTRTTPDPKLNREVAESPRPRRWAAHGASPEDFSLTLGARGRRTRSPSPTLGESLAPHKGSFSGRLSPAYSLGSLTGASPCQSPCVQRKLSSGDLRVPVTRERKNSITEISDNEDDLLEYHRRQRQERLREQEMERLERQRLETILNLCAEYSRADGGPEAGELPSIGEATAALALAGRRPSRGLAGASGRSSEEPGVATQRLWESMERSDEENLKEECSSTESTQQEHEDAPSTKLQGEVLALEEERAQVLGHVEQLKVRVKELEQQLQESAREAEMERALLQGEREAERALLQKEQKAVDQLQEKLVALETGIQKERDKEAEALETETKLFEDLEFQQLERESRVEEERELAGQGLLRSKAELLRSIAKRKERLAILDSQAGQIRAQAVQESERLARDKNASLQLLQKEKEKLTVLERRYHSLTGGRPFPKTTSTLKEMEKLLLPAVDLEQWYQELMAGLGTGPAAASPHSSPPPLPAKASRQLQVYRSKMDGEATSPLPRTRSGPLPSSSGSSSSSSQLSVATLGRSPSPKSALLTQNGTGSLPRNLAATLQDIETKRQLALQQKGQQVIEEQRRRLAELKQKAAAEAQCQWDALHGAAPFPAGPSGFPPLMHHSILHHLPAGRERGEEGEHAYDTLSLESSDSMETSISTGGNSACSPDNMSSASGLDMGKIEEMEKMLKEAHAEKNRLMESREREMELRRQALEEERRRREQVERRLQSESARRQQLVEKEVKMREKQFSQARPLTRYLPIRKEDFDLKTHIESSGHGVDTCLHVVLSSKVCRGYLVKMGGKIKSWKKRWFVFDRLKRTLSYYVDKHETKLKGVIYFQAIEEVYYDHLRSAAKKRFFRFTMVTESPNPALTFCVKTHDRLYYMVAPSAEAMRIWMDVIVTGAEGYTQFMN
inactive: saracatinib -0.02 | alvocidib -0.353 | Tubastatin A -0.023 | [1] -0.164 | defactinib -0.035 | rucaparib 0.011 | [2] 0.066 | encorafenib 0.089 | [3] -0.001 | [4] 0 | zotarolimus 0.014 | idasanutlin -0.033 | alisertib -0.098 | [5] -0.069 | gefitinib 0.149 | [6] -0.032 | lapatinib -0.039
active: pictilisib -0.498

PRKD2 (UniProt M0R346)
inactive: sotrastaurin -0.247 | filanesib 0.038 | pictilisib 0.06

PMS2CL (UniProt Q68D20)
UniProt Q68D20, sequence (Q68D20 whole entry, looked up): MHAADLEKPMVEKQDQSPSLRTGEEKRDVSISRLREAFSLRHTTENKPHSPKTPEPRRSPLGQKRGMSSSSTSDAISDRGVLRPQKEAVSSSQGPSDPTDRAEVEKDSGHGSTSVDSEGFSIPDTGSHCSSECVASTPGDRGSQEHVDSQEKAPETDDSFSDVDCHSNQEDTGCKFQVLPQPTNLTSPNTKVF
inactive: alisertib -0.254 | gefitinib 0.033 | [6] -0.099

PSMA3 (UniProt G3V4X5)
inactive: defactinib 0.061 | [3] -0.208 | [4] -0.122 | [5] 0.255 | lapatinib -0.18
